# Test results as given in PubChem BioAssay AID1402 (National Center for Advancing Translational Sciences (NCATS), 2008).
# Results filed as inconclusive are left out. Calls of active or inactive are those of the source. Calls follow the shape of the dose curve; as a rule, active = well fitted curve in the direction sought with a large enough effect in the signal ratio; inconclusive = small, poorly fitted or top-dose-only effect, or effect the other way, or a change in a side signal; inactive = no such curve, though single readings can be large or run the other way; the % refers to the signal ratio.
# Target: Lutropin-choriogonadotropic hormone receptor (Homo sapiens) (UniProt P22888)
# Sequence (P22888 whole entry, looked up): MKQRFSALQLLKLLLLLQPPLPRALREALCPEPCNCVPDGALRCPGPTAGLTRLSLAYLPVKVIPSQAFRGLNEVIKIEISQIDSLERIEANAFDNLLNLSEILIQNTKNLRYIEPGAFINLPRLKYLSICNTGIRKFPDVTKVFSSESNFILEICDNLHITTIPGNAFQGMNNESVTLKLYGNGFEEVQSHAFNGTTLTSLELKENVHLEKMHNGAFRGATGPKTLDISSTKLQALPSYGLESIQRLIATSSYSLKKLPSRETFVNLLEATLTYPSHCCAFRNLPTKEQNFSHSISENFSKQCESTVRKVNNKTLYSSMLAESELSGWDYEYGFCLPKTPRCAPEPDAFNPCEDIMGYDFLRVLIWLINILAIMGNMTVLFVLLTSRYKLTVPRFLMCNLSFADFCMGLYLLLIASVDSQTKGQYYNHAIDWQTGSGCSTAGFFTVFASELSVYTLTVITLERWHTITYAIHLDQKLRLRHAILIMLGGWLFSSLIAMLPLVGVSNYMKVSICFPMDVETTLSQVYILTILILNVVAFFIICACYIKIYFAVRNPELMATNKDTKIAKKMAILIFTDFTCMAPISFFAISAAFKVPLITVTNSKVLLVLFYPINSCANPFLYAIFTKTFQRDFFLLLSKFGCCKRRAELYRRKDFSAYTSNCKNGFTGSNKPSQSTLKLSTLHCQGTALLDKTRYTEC
# Test: Counterscreen for Agonists of Thyroid Stimulating Hormone Receptor: HTRF Activity in a Luteinizing Hormone Receptor Cell Line
# Details: HEK293-LHR cells, cAMP HTRF ratio, 30 min; series mostly up to 91.7 µM
# From the text: NIH Chemical Genomics Center [NCGC] NIH Molecular Libraries Screening Centers Network [MLSCN] MLSCN Grant: 1 X01 MH080680-01 PI Name: Dr. Marvin Gershengorn, NIH NCGC Assay Overview: Confirmation of Thyroid Stimulating Hormone Receptor Agonists TSH is an alpha/beta heterodimeric glycoprotein hormone secreted from the anterior pituitary gland which belongs to the glycoprotein hormone family. The actions of TSH are mediated by a seven-transmembrane receptor, which upon TSH binding couples preferentially to the G-alpha (s) protein (Gs), resulting in activation of adenylate cyclase and increase in cyclic adenosine 3', 5' monophosphate (cAMP). The TSH receptor (THSR) is mainly expressed in thyroid follicular cells and regulates their growth and function. Recombinant TSH is used to activate TSHR in patients with thyroid cancer receiving thyroid hormone suppression therapy and to screen for residual tumor after surgery, but it is expensive and must be administered intramuscularly. An orally active small molecule TSHR agonist would serve as an invaluable research tool for studying TSHR pharmacology and physiology, and would have multiple advantages in therapeutic settings. However, no selective small molecule agonist of the TSH receptor exists, and no small molecule screen for TSHR agonists has ever been reported. In order to confirm specificity of the compounds to the TSHR, a confirmatory assay was conducted on a similar family member, the Luteinizing Hormone (LH) receptor, transfected into a HEK 293 cell line, using an orthogonal detection technology to measure cAMP stimulation: antibody-based Homogeneous Time Resolved Fluorescence (HTRF).
# NCGC Assay Protocol Summary: Homogeneous Time Resolved Fluorescence (HTRF) cAMP Assay. HEK 293 cells stably transfected with a vector containing the LH receptor and maintained under hygromycin selection were obtained from the laboratory of Dr. Marvin Gershengorn. Compounds were assayed using a HTRF cAMP detection kit (Cisbio) on the LH receptor transfected cell line. Briefly, 750 cells were plated in 2.5 ul/well of complete media (DMEM containing 10 % FCS, and 100 uM RO 20-1724) in 1536 well solid bottom white plates and 23 nl/well compound in DMSO solution or controls was added. Following 30 minute incubation at room temperature, 2.5 ul/well of labeled d2 cAMP and 2.5 ul/well of anti-cAMP antibody (both diluted 1:20 in lysis buffer) were added to each well using a flying reagent dispenser (Aurora Discovery, San Diego) . Plates were measured using the Envision plate reader (PerkinElmer, Boston, MA) with excitation at 330 nm and emissions of 615 nm and 660 nm. Keywords: Luteinizing hormone LH, Thyroid-stimulating hormone TSH, TSHR, TSHR agonist, quantitative high throughput screening, qHTS, HTS, probe identification, CNG, cAMP, cyclic nucleotide gated ion channel PubChem
row,Compound,outcome
1,O=C(COC(=O)C12CC3CC(CC(O)(C3)C1)C2)NCc1ccco1,inactive
2,O=C(COC(=O)C12CC3CC(CC(C3)C1)C2)NCc1ccco1,inactive
3,O=C(COC(=O)C12CC3CC(CC(Br)(C3)C1)C2)NCc1ccco1,inactive
4,O=C1CC(c2ccco2)CC2=C1C(c1ccccc1)n1nc(C(F)(F)F)nc1N2 (configuration not stated),inactive
5,NC(=O)c1nsc(C(=O)N(CC(=O)NCc2ccc3c(c2)OCO3)C2CCCCC2)c1N,inactive
6,NC(=O)c1nsc(C(=O)N(CC(=O)NCc2ccc3c(c2)OCO3)C2CCCC2)c1N,inactive
7,COc1ccc(C2Nc3ccccc3C(=O)N2Cc2ccco2)cc1COc1ccc(NC(C)=O)cc1 (configuration not stated),inactive
8,O=C1C2C3CCCC3=C3CCCC3C2C(=O)N1c1ccccc1Cl (configuration not stated),inactive
9,O=C1C2C3CCCC3=C3CCCC3C2C(=O)N1c1ccc(Cl)cc1 (configuration not stated),inactive
10,O=C(COC(=O)C12CC3CC(CC(C3)C1)C2)NCC1CCCO1 (configuration not stated),inactive
11,O=C1CC(c2ccccc2)CC2=C1C(c1ccco1)n1nc(C(F)(F)F)nc1N2 (configuration not stated),inactive
12,Cc1sc2ncn(/N=C/c3cn(-c4ccccc4)nc3-c3ccccc3)c(=O)c2c1C,inactive
13,O=C1C2C3CCCC3=C3CCCC3C2C(=O)N1c1ccc(F)cc1 (configuration not stated),inactive
14,COc1cc(OC)c(C(=O)N(Cc2ccco2)Cc2cccs2)cc1OC,inactive
15,COc1ccc(C(=O)N(Cc2ccco2)Cc2cccs2)cc1,inactive
16,O=C1C2C3CCCC3=C3CCCC3C2C(=O)N1c1cccc(Cl)c1 (configuration not stated),inactive
17,COc1ccc(C(=O)N(Cc2ccco2)Cc2cccs2)c(O)c1,inactive
18,COc1ccc(C2Nc3ccccc3C(=O)N2Cc2ccco2)cc1COc1ccc([N+](=O)[O-])cc1 (configuration not stated),inactive
19,COc1ccc(C2Nc3ccccc3C(=O)N2Cc2ccco2)cc1COc1c(C)cccc1C (configuration not stated),inactive
20,NC(=O)c1nsc(C(=O)N(CC(=O)NC2CCCC2)Cc2ccc3c(c2)OCO3)c1N,inactive
21,O=c1c2c(-c3ccccc3)csc2ncn1/N=C/c1cn(-c2ccccc2)nc1-c1cccs1,inactive
22,COc1ccc(C2Nc3cccc(O)c3C(=O)N2Cc2ccccc2)cc1COc1ccc(NC(C)=O)cc1 (configuration not stated),inactive
23,Cc1nn(-c2ccccc2)c(N2CCCC2)c1/C=N/n1cnc2scc(-c3ccccc3)c2c1=O,inactive
24,COc1cc(OC)cc(C(=O)N(Cc2ccco2)Cc2cccs2)c1,inactive
25,O=C(COC(=O)C12CC3CC(CC(Cl)(C3)C1)C2)NCc1ccco1,inactive
26,CCn1c(=O)c(C(=O)CN2CCCc3ccccc32)c(N)n(Cc2ccccc2)c1=O,inactive
27,CC(NC(=O)COC(=O)c1ccco1)C12CC3CC(CC(C3)C1)C2 (configuration not stated),inactive
